The campaign covered roughly 5,500 compounds. About 2,000 (36%) were called active. Roughly 18% stayed inconclusive and do not appear here. Cut-off read from the data, not from the text of the source: active = normalized growth mostly below about 0.91 (no sharp cut-off); inconclusive = no clear call, values can overlap the other calls; inactive = mostly above about 0.92. This is one part of the list.
Test: chemical genetic growth profiling, strain panel (AID 1159580);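 note: tested at 20 µM; growth read once vehicle control cultures reached saturation at 30 °C; 1 = growth at the plate median or of vehicle wells; lower values mean less growth of the strain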
Details: growth OD

Measured: normalized growth

Cc1ccc2c(c1)CC[C@H]1CC(=O)CC[C@]21C
active: S. cerevisiae deletion strains, locus YNL307C, strain MCK1, active compounds read low 0.889
inactive: S. cerevisiae deletion strains, locus YKL009W, strain mrt4, active compounds read low 0.982 | S. cerevisiae deletion strains, locus YKL068W, active compounds read low 0.991 | S. cerevisiae deletion strains, locus YKL085W, strain MDH1 (second series), active compounds read low 0.973 | S. cerevisiae deletion strains, locus YKL085W, strain MDH1, active compounds read low 0.973 | S. cerevisiae deletion strains, locus YKL160W, strain elf1, active compounds read low 1.01 | S. cerevisiae deletion strains, locus YKL190W, strain CNB1, active compounds read low 0.997 | S. cerevisiae deletion strains, locus YKR001C, strain vps1, active compounds read low 0.953 | S. cerevisiae deletion strains, locus YKR026C, strain gcn3, active compounds read low 1.01 | S. cerevisiae deletion strains, locus YKR091W, strain srl3, active compounds read low 1 | S. cerevisiae deletion strains, locus YLL001W, strain dnm1, active compounds read low 0.999 | S. cerevisiae deletion strains, locus YLL026W, active compounds read low 1.01 | S. cerevisiae deletion strains, locus YLL041C, strain sdh2, active compounds read low 0.991 | S. cerevisiae deletion strains, locus YLR027C, strain aat2, active compounds read low 0.989 | S. cerevisiae deletion strains, locus YLR039C, strain RIC1, active compounds read low 0.925 | S. cerevisiae deletion strains, locus YLR058C, strain SHM2, active compounds read low 0.998 | S. cerevisiae deletion strains, locus YLR102C, strain apc9, active compounds read low 0.983 | S. cerevisiae deletion strains, locus YLR113W, strain HOG1, active compounds read low 0.975 | S. cerevisiae deletion strains, locus YLR221C, strain rsa3, active compounds read low 0.995 | S. cerevisiae deletion strains, locus YLR258W, strain gsy2, active compounds read low 1 | S. cerevisiae deletion strains, locus YLR262C, strain YPT6 (second series), active compounds read low 0.942 | S. cerevisiae deletion strains, locus YLR262C, strain YPT6, active compounds read low 0.917 | S. cerevisiae deletion strains, locus YLR268W, strain sec22, active compounds read low 1.01 | S. cerevisiae deletion strains, locus YLR320W, strain mms22, active compounds read low 0.977 | S. cerevisiae deletion strains, locus YLR330W, strain CHS5, active compounds read low 0.991 | S. cerevisiae deletion strains, locus YLR342W, strain FKS1 (second series), active compounds read low 0.94 | S. cerevisiae deletion strains, locus YLR342W, strain FKS1, active compounds read low 0.997 | S. cerevisiae deletion strains, locus YLR357W, strain rsc2, active compounds read low 1.01 | S. cerevisiae deletion strains, locus YLR370C, strain arc18, active compounds read low 1.02 | S. cerevisiae deletion strains, locus YLR371W, strain rom2, active compounds read low 0.972 | S. cerevisiae deletion strains, locus YLR384C, strain iki3, active compounds read low 1.01 | S. cerevisiae deletion strains, locus YLR418C, strain cdc73, active compounds read low 0.923 | S. cerevisiae deletion strains, locus YML016C, strain PPZ1, active compounds read low 0.984 | S. cerevisiae deletion strains, locus YML032C, strain rad52, active compounds read low 0.972 | S. cerevisiae deletion strains, locus YML120C, strain ndi1, active compounds read low 0.986 | S. cerevisiae deletion strains, locus YML124C, strain tub3, active compounds read low 0.98 | S. cerevisiae deletion strains, locus YMR058W, strain fet3, active compounds read low 1.01 | S. cerevisiae deletion strains, locus YMR078C, strain ctf18, active compounds read low 0.969 | S. cerevisiae deletion strains, locus YMR125W, strain sto1, active compounds read low 1 | S. cerevisiae deletion strains, locus YMR129W, active compounds read low 1.01 | S. cerevisiae deletion strains, locus YMR205C, strain PFK2, active compounds read low 1 | S. cerevisiae deletion strains, locus YMR223W, strain ubp8, active compounds read low 0.966 | S. cerevisiae deletion strains, locus YMR231W, strain pep5, active compounds read low 0.997 | S. cerevisiae deletion strains, locus YMR263W, strain SAP30, active compounds read low 1.01 | S. cerevisiae deletion strains, locus YMR307W, strain GAS1, active compounds read low 0.908 | S. cerevisiae deletion strains, locus YNL067W, strain RPL9B, active compounds read low 0.999 | S. cerevisiae deletion strains, locus YNL071W, strain lat1, active compounds read low 0.999 | S. cerevisiae deletion strains, locus YNL128W, strain TEP1, active compounds read low 1.01 | S. cerevisiae deletion strains, locus YNL153C, strain GIM3, active compounds read low 1.02 | S. cerevisiae deletion strains, locus YNL183C, strain NPR1, active compounds read low 0.907 | S. cerevisiae deletion strains, locus YNL209W, strain ssb2, active compounds read low 0.998 | S. cerevisiae deletion strains, locus YNL233W, strain BNI4, active compounds read low 0.979 | S. cerevisiae deletion strains, locus YNL248C, strain rpa49, active compounds read low 0.99 | S. cerevisiae deletion strains, locus YNL250W, strain rad50, active compounds read low 0.979 | S. cerevisiae deletion strains, locus YNL271C, strain bni1, active compounds read low 0.96 | S. cerevisiae deletion strains, locus YNL298W, strain CLA4, active compounds read low 0.987 | S. cerevisiae deletion strains, locus YNL322C, strain KRE1 (second series), active compounds read low 1 | S. cerevisiae deletion strains, locus YNL322C, strain KRE1, active compounds read low 1 | S. cerevisiae deletion strains, locus YNR049C, strain mso1, active compounds read low 1 | S. cerevisiae deletion strains, locus YNR052C, strain pop2, active compounds read low 0.976 | S. cerevisiae deletion strains, locus YOL006C, strain TOP1, active compounds read low 0.878 | S. cerevisiae deletion strains, locus YOL012C, strain htz1 1.46 | S. cerevisiae deletion strains, locus YOL147C, strain pex11, active compounds read low 0.981 | S. cerevisiae deletion strains, locus YOR001W, strain rrp6, active compounds read low 0.981 | S. cerevisiae deletion strains, locus YOR061W, strain CKA2, active compounds read low 0.998 | S. cerevisiae deletion strains, locus YOR069W, strain VPS5, active compounds read low 0.998 | S. cerevisiae deletion strains, locus YOR070C, strain gyp1, active compounds read low 1 | S. cerevisiae deletion strains, locus YOR080W, strain dia2, active compounds read low 0.994 | S. cerevisiae deletion strains, locus YOR083W, strain WHI5, active compounds read low 1 | S. cerevisiae deletion strains, locus YOR106W, strain vam3, active compounds read low 0.998 | S. cerevisiae deletion strains, locus YOR136W, strain idh2, active compounds read low 0.993 | S. cerevisiae deletion strains, locus YOR144C, strain elg1, active compounds read low 0.976 | S. cerevisiae deletion strains, locus YOR184W, strain ser1, active compounds read low 0.895 | S. cerevisiae deletion strains, locus YOR231W, strain MKK1, active compounds read low 0.981 | S. cerevisiae deletion strains, locus YOR265W, strain rbl2, active compounds read low 1 | S. cerevisiae deletion strains, locus YOR270C, strain vph1, active compounds read low 0.889 | S. cerevisiae deletion strains, locus YOR290C, strain snf2, active compounds read low 1.01 | S. cerevisiae deletion strains, locus YOR316C, strain cot1, active compounds read low 0.982 | S. cerevisiae deletion strains, locus YPL051W, strain arl3, active compounds read low 1.01 | S. cerevisiae deletion strains, locus YPL055C, strain LGE1, active compounds read low 0.99 | S. cerevisiae deletion strains, locus YPL078C, strain atp4, active compounds read low 0.993 | S. cerevisiae deletion strains, locus YPL106C, strain sse1, active compounds read low 1.03 | S. cerevisiae deletion strains, locus YPL240C, strain hsp82, active compounds read low 1 | S. cerevisiae deletion strains, locus YPL241C, strain CIN2, active compounds read low 0.993 | S. cerevisiae deletion strains, locus YPL256C, strain CLN2, active compounds read low 0.965 | S. cerevisiae deletion strains, locus YPR119W, strain clb2, active compounds read low 0.98 | S. cerevisiae deletion strains, locus YPR141C, strain kar3, active compounds read low 0.976 | S. cerevisiae deletion strains, locus YPR163C, strain tif3, active compounds read low 0.974 | S. cerevisiae deletion strains, locus YPR167C, strain met16, active compounds read low 0.982 | S. cerevisiae deletion strains, strain wtn01, active compounds read low 0.975 | S. cerevisiae strains, strain wild type, active compounds read low 0.994
